Results filed as inconclusive are left out. Calls of active or inactive are those of the source. Unless noted, the call rests on the fitted dose curve.
Key:
[1] = biological target: KiSS-1 receptor (Homo sapiens) (UniProt Q969F8); assay: Human kisspeptin (KISS1R) small molecule agonists, calcium flux assay in KISS1R-HEK293 cells (AID 1920064; active means well fitted activation curve with a large enough effect in the repeat runs)
How it was run: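 Calcium flux read-out: kinetic fluorescence at Ex/Em=480/540, 1 s intervals over 3 min, after pin-tool compound addition to dye-loaded KISS1R-HEK293 cells. Fifteen concentrations, triplicates.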

[2] = G protein-coupled receptor (GPCR) small molecule agonists, calcium flux assay: HEK293 wild type cell line counter screen (AID 1920065)
How it was run: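 Agonist mode; 18 h seeding at 37 C, 1 h dye load at 37 C; compounds pinned from DMSO, ATP as positive control; kinetic fluorescence 480/540 nm, 3 min, 1 s reads; 15 concentrations, triplicate.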

[3] = p53 small molecule agonists, cell-based qHTS assay with rat liver microsomes (AID 1963578)
How it was run: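 Rat liver microsome activation: microsomes 0.5 mg/mL, NADPH 0.5 mg/mL final; p53RE-bla cells, 16 h 37 C; LiveBLAzer readout, 2 h RT dark.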

[4] = p53 small molecule agonists, cell-based qHTS assay with human liver microsomes: qHTS cell viability counter screen (AID 1963579); further: nearly all actives have a fitted effect of over 45% in size
How it was run: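 Luminescent CellTiter-Glo read-out, 30 min at room temperature, gauged cytotoxicity in p53RE-bla cells exposed 16 h at 37 C to DMSO-dissolved compounds with metabolic activation by human liver microsomes and NADPH, each 0.5 mg/mL final.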

[5] = p53 small molecule agonists, cell-based qHTS assay with rat liver microsomes: qHTS cell viability counter screen (AID 1963580); further: nearly all actives have a fitted effect of over 45% in size
How it was run: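 Rat liver microsome (0.5 mg/mL final) and NADPH (0.5 mg/mL final) co-incubation with compounds for 16 h at 37 C on HCT-116 p53RE-bla cells; cytotoxicity taken from intracellular ATP luminescence.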

[6] = p53 small molecule agonists, cell-based qHTS assay: qHTS cell viability counter screen (AID 1963581); further: nearly all actives have a fitted effect of over 45% in size
How it was run: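 Cytotoxicity read-out: ATP-based luminescence (CellTiter-Glo, 30 min RT) measured in the same wells as the p53 reporter assay, HCT-116 p53RE-bla cells, 16 h compound exposure at 37 C.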

[7] = biological target: D(2) dopamine receptor (Homo sapiens) (UniProt P14416); assay: Dopamine D2 receptor (DRD2) small molecule agonists, cell-based qHTS assay (AID 1963594); further: nearly all actives have a fitted effect of over 35% in size
Sequence of D(2) dopamine receptor (Homo sapiens) (P14416 whole entry, looked up): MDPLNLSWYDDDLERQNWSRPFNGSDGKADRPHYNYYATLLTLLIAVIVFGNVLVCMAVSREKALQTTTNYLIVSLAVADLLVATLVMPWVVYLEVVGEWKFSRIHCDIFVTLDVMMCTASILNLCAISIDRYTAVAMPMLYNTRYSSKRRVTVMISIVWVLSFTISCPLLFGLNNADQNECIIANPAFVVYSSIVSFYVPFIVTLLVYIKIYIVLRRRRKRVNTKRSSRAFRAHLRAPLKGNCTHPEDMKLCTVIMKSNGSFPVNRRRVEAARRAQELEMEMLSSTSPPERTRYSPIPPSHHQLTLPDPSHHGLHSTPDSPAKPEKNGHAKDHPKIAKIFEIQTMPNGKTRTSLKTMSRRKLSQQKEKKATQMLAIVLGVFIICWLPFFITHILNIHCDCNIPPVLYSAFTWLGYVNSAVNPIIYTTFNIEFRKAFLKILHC
How it was run: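 cAMP accumulation in DRD2-HEK293 cells measured by HTRF after 1 h detection; compounds added 10 min before NKH477 (200nM […]) forskolin-analogue stimulation, 30 min at room temperature, with Ro20-1724 present at 0.1 mM final.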

[8] = biological target: D(2) dopamine receptor (Homo sapiens) (UniProt P14416); assay: Dopamine D2 receptor (DRD2) small molecule antagonists, cell-based qHTS assay (AID 1963595; active means well fitted inhibition curve with a large enough effect in the signal ratio in the repeat runs, with a control signal flat; the % refers to the signal ratio; further: potency means the concentration at half of the fitted maximal effect)
How it was run: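 HEK293 cells stably expressing DRD2, preincubated with 0.1 mM Ro20-1724 and compounds 10 min, were stimulated with 200 nM NKH477 plus 12 nM quinpirole for 30 min at room temperature; cAMP measured by HTRF (665/620 nm).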

[9] = biological target: 5-hydroxytryptamine receptor 2A (Homo sapiens) (UniProt P28223); assay: 5-hydroxytryptamine receptor 2A (HTR2A) small molecule antagonists, cell-based qHTS assay (AID 1963586); further: nearly all actives have a fitted effect of over 45% in size; further: potency means the concentration at half of the fitted maximal effect
Sequence of 5-hydroxytryptamine receptor 2A (Homo sapiens) (P28223 whole entry, looked up): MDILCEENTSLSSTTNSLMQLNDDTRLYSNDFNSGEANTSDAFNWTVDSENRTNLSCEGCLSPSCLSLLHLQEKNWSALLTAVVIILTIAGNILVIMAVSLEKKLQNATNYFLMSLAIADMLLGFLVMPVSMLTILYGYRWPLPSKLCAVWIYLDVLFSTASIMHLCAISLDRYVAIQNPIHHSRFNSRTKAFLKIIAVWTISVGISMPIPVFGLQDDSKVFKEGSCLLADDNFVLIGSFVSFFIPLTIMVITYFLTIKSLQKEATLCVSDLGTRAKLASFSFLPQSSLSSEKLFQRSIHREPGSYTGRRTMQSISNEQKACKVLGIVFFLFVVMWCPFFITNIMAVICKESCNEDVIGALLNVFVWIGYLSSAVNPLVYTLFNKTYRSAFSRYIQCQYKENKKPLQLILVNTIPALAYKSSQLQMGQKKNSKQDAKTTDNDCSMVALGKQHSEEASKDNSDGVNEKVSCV
How it was run: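 CHO cells stably expressing human HTR2A were plated for 18 h at 37 C, then loaded with calcium dye for 1 h. Compounds were preincubated 5 min at room temperature before DOI (4 nM solution) was added. Kinetic fluorescence was read for 3 min.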

[10] = biological target: 5-hydroxytryptamine receptor 2A (Homo sapiens) (UniProt P28223); assay: 5-hydroxytryptamine receptor 2A (HTR2A) small molecule agonists, cell-based qHTS assay (AID 1963587); further: nearly all actives have a fitted effect of over 30% in size
How it was run: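 Kinetic calcium-flux fluorescence (2 min, 1 sec intervals) after compound addition in agonist mode. HTR2A-CHO cells were cultured 18 h, then dye-loaded 1 h at 37 C.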

[11] = biological target: Muscarinic acetylcholine receptor M1 (Homo sapiens) (UniProt P11229); assay: Cholinergic receptor muscarinic 1 (CHRM1) small molecule antagonists, cell-based qHTS assay (AID 1963588); further: nearly all actives have a fitted effect of over 40% in size; further: potency means the concentration at half of the fitted maximal effect
Sequence of Muscarinic acetylcholine receptor M1 (Homo sapiens) (P11229 whole entry, looked up): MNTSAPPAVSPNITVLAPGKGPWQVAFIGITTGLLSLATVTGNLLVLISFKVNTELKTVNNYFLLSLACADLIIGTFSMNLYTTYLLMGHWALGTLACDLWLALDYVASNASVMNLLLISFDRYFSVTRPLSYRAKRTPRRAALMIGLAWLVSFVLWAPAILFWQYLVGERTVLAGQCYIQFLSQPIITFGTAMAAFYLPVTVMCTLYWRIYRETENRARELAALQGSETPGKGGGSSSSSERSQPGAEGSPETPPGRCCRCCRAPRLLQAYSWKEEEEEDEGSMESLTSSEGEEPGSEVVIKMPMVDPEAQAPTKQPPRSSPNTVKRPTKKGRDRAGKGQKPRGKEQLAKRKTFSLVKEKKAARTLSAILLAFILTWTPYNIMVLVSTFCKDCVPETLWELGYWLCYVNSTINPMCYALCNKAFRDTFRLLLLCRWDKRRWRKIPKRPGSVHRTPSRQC
How it was run: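 Compounds were tested at 15 concentrations in three independent runs. Dye-loaded CHRM1-CHO cells were exposed 5 min at room temperature before stimulation by acetylcholine added at 50nM. Intracellular calcium was read kinetically on FDSS for 3 min.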

[12] = biological target: Muscarinic acetylcholine receptor M1 (Homo sapiens) (UniProt P11229); assay: Cholinergic receptor muscarinic 1 (CHRM1) small molecule agonists, cell-based qHTS assay (AID 1963589); further: nearly all actives have a fitted effect of over 35% in size
How it was run: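 Calcium flux read-out: kinetic fluorescence at 1 sec intervals after pin-tool compound addition to dye-loaded CHRM1-CHO cells (human M1). Agonist mode; 15 concentrations tested in triplicate independent runs.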

[13] = biological target: Beta-2 adrenergic receptor (Homo sapiens) (UniProt P07550); assay: Adrenergic beta2 receptor (ADRB2) small molecule antagonists, cell-based qHTS assay (AID 1963592); further: series mostly up to about 92 µM; nearly all actives have a fitted effect of over 50% in size
Sequence of Beta-2 adrenergic receptor (Homo sapiens) (P07550 whole entry, looked up): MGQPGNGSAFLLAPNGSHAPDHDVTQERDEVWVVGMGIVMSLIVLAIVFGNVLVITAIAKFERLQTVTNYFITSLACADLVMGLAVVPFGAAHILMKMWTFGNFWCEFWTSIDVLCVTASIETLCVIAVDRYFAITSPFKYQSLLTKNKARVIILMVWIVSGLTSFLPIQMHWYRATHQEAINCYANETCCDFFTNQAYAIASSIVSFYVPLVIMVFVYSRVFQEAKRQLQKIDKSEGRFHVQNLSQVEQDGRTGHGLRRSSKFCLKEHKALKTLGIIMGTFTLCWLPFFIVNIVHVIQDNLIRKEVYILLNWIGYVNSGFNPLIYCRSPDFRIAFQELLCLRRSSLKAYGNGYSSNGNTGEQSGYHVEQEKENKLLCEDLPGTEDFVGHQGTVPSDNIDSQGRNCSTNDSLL
How it was run: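 Assay format: CHO-ADRB2 cells, 18-20hr seeding at 37C/5% CO2, then compound plus 1nM isoproterenol agonist mix for 0.5hr RT. Homogeneous time-resolved fluorescence cAMP detection after 1hr, expressed as 665/615 nm ratio.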

[14] = biological target: Beta-2 adrenergic receptor (Homo sapiens) (UniProt P07550); assay: Adrenergic beta2 receptor (ADRB2) small molecule agonists, cell-based qHTS assay (AID 1963593);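 further: CHO cells stably overexpressing human ADRB2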
How it was run: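 CHO cells stably over-expressing ADRB2 were plated overnight at 37C, then dosed with compounds plus a stimulation mix containing 100uM IBMX and 25uM Ro-20-1724 for 0.5hr at room temperature. cAMP was measured by HTRF competition, 1hr.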

[15] = cAMP Responsive Elements (CRE) small molecule antagonists, cell-based qHTS assay (AID 1963591; active means well fitted inhibition curve with a large enough effect in the signal ratio in the repeat runs, not every such curve was filed as active; the % refers to the signal ratio; further: potency means the concentration at half of the fitted maximal effect)
How it was run: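 HEK293T CRE-bla; 18 h preincubation; compound pin-transfer; NKH477 0.25 uM final, 3 h, 37 C; LiveBLAzer FRET substrate 2 h RT.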

[16] = biological target: Gonadotropin-releasing hormone receptor (Homo sapiens) (UniProt P30968); assay: Human gonadotropin-releasing hormone receptor (GnRHR) small molecule agonists, calcium flux assay in GnRHR-HEK293 cells (AID 1920063); further: nearly all actives have a fitted effect of over 35% in size
Sequence of Gonadotropin-releasing hormone receptor (Homo sapiens) (P30968 whole entry, looked up): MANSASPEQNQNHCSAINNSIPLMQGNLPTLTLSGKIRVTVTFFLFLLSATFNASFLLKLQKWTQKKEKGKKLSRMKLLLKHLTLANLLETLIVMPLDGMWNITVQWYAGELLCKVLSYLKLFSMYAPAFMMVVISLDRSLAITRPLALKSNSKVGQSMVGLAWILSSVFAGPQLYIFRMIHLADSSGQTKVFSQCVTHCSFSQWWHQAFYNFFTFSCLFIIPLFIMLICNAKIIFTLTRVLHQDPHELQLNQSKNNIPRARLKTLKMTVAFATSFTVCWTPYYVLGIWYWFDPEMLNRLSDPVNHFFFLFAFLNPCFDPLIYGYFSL
How it was run: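 Calcium-dye fluorescence, Ex/Em=480/540, recorded every 1 sec over 3 min after compound addition to GnRHR-HEK293 cells. Cells had been seeded 18 hours earlier and dye-loaded for 1 hour at 37 C. Fifteen concentrations, triplicates.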

[17] = p53 small molecule agonists, cell-based qHTS assay (AID 1963582; active means well fitted activation curve with a large enough effect in the signal ratio in the repeat runs, not every such curve was filed as active; the % refers to the signal ratio)
How it was run: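 Fluorescence intensity read-out of a beta-lactamase reporter under a p53 response element. Cells were exposed to DMSO-dissolved compounds for 16 h at 37 C, then developed with FRET substrate for 2 h at RT.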

[18] = cAMP Responsive Elements (CRE) small molecule agonists, cell-based qHTS assay (AID 1963590)
How it was run: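 Beta-lactamase reporter readout: LiveBLAzer B/G FRET substrate, 2 h at room temperature, added after 3 h compound treatment of CRE-bla HEK 293T cells at 37 C/5% CO2.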

[19] = p53 small molecule agonists, cell-based qHTS assay with human liver microsomes (AID 1963577);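 further: p53 response element beta-lactamase reporter cells with liver microsomes plus NADPH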
How it was run: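 p53RE-bla cells; 5 h settle, 37 C/5% CO2; cpd + HLM 0.5 mg/mL + NADPH 0.5 mg/mL (final); 16 h 37 C; LiveBLAzer 2 h RT dark; fluorescence readout.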
On the % scale 0 is the no-effect control and ±100 the full control effect.

Sequence of KiSS-1 receptor (Homo sapiens) (Q969F8 whole entry, looked up): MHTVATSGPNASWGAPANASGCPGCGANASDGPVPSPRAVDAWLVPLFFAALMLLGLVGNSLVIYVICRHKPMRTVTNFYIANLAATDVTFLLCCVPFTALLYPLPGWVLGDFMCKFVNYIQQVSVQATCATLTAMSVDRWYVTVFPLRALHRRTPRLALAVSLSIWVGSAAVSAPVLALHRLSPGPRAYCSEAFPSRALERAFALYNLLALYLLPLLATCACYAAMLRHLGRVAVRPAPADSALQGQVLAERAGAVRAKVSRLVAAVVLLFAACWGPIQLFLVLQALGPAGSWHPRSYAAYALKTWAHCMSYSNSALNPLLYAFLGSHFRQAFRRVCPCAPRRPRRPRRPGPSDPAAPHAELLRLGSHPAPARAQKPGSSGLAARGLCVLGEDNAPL

OCCN1CCN(CCCN2c3ccccc3Sc3ccc(Cl)cc32)CC1
inactive: Potency [1] | Potency [2] | Potency [3] | Potency [4] | Potency [5] | Potency [6] | Potency [7]
active: Potency [8] 0.0266 µM

COc1ccc2ccccc2c1
inactive: Potency [10] | Potency [11] | Potency [12] | Potency [13] | Potency [14] | Potency [7] | Potency [8]
active: Potency [9] 33.4 µM

CCOC(=O)c1nc(C(Cl)(Cl)Cl)n(-c2ccc(Cl)cc2Cl)n1
inactive: Potency [1] | Potency [2] | Potency [4] | Potency [5] | Potency [9] | Potency [8]
active: Potency [15] 61.1 µM

O=C(O)COCCN1CCN(C(c2ccccc2)c2ccc(Cl)cc2)CC1 (centres undefined)
inactive: Potency [16] | Potency [6] | Potency [17] | Potency [9] | Potency [10] | Potency [11] | Potency [12] | Potency [18] | Potency [15] | Potency [13] | Potency [14] | Potency [7]

CCCCC/C=C\C=C\C(=O)OCC
inactive: Potency [1] | Potency [19] | Potency [3] | Potency [4] | Potency [5] | Potency [6] | Potency [17] | Potency [11] | Potency [12] | Potency [13] | Potency [14] | Potency [8]

CS(=O)(=O)c1ccc([C@@H](CC2CCCC2)C(=O)Nc2cnccn2)cc1Cl
inactive: Potency [9] | Potency [10] | Potency [11] | Potency [12] | Potency [13] | Potency [7] | Potency [8]

O=C(O)O
inactive: activation [1] 0.0823% [at 6.97 µM] | activation [19] -14.9% [at 5.99 µM] | activation [3] -6.42% [at 5.99 µM] | activity change, negative = cytotoxicity [4] -18.2% [at 5.99 µM] | activity change, negative = cytotoxicity [6] 11.6% [at 5.99 µM] | activation [17] -4.58% [at 5.99 µM] | activity, negative = inhibition [9] 11.9% [at 5.62 µM] | activation [10] -3.03% [at 7.02 µM] | activity, negative = inhibition [11] -13.8% [at 5.58 µM] | activation [12] -0.0976% [at 6.97 µM] | activation [18] 2.15% [at 8.39 µM] | activity change, negative = inhibition [15] -6.17% [at 8.39 µM] | activity change, negative = inhibition [13] -4.62% [at 8.39 µM] | activation [7] -1.72% [at 8.39 µM] | activity change, negative = inhibition [8] 0.0808% [at 8.38 µM]

Cc1c(C)n(Cc2ccccc2)c2ccc(C(=O)OCCN(C)C)cc12
active: Potency [8] 33.5 µM
inactive: Potency [16] | Potency [2] | Potency [19] | Potency [3] | Potency [4] | Potency [5] | Potency [6] | Potency [11] | Potency [12] | Potency [18] | Potency [13]

CCCCc1oc2ccccc2c1C(=O)c1cc(I)c(OCCN(CC)CC)c(I)c1
inactive: Potency [16] | Potency [1] | Potency [17] | Potency [13] | Potency [14] | Potency [7] | Potency [8]

CN1CCN(CCCN2c3ccccc3Sc3ccc(S(=O)(=O)N(C)C)cc32)CC1
inactive: Potency [16] | Potency [2] | Potency [3] | Potency [4] | Potency [5] | Potency [6] | Potency [17] | Potency [10] | Potency [7]
active: Potency [11] 5.16 µM | Potency [8] 0.0473 µM

Source: PubChem BioAssay (Tox21)
